In PubChem BioAssay (Tox21) one finds Potency data, which are given here for 24 molecules.

Inconclusive results are not listed. A call without a number means that no potency is given here. Active and inactive are the calls of the source. Calls follow the shape of the dose curve; as a rule, active = well fitted cell-killing curve with a large enough effect in the repeat runs; inconclusive = weak or mixed curves, or effect the other way; inactive = flat fitted curve, though single readings scatter.

This assay in a line: cAMP Responsive Elements (CRE) small molecule antagonists, cell-based qHTS assay: qHTS cell viability counter screen (AID 2060913). Also: nearly all actives have a fitted effect of over 40% in size. The conditions noted are these: CRE-bla HEK293T viability, CellTiter-Glo luminescence, 5 h; series mostly up to 92.4 µM. In outline: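 Viability of NKH477-stimulated (0.25 uM final) CRE-bla HEK293T cells is measured by CellTiter-Glo luminescence following 3 hrs compound exposure at 37 C.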
Take `CCCC(C)CCC(C)=O` (centres undefined): the Potency entry was “inactive”. `O=C(c1ccccc1)c1ccc(O)cc1`: the Potency entry is “inactive”. In the case of `O=C(O)Cn1c(C(=O)Nc2nc(-c3ccccc3Cl)cs2)cc2ccccc21`, the Potency result is “inactive”. Take `c1ccc(CC2=NCCN2)cc1`: the Potency entry is “inactive”. As to `CNC(=O)c1cnn(-c2nc(N)c3ncn([C@@H]4O[C@H](CO)[C@@H](O)[C@H]4O)c3n2)c1`, the Potency result was “inactive”.

In the case of `Cc1c(F)cc2c(=O)c(C(=O)O)cn3c2c1CCC3C` (centres undefined), the Potency entry is “inactive”. In the case of `COC(=O)CCCC(=O)OC`, the Potency entry is “inactive”. With `Cc1ccc(S(=O)(=O)O)c(C)c1`, the Potency entry is “inactive”.

As for `Nc1ncnc2nc[nH]c12`, the Potency entry is “inactive”.

As for `CCOC(=O)OCC`, the Potency entry is “inactive”.

As to `NS(=O)(=O)c1cc(C(=O)NN2C[C@H]3[C@H]4CCC(C4)[C@H]3C2)ccc1Cl`, the Potency entry is “inactive”. Then `CC1(N)CCC(C(C)(C)N)CC1` (centres undefined), with “inactive”; and `CC(C)NCC(O)COc1cccc2ccccc12` (centres undefined), with “inactive”; and `Clc1ccc2c(c1)CCc1cccnc1C2=C1CCNCC1`, with “inactive”.

For `C1=CCC2CC=CC2C1` (centres undefined), the Potency result is “inactive”.

Take `CCOC(=O)c1ccc(C2CCC(NC[C@H](O)COc3ccc(O)c(NS(C)(=O)=O)c3)CC2)cc1` (some centres undefined): the Potency entry was “inactive”. As for `CCCCOCCOCCOCCCC`, the Potency entry is “inactive”. As for `C(=C/c1ccccc1)/c1ccccc1`, the Potency entry was “inactive”. For the molecule `FC(F)(F)C(Cl)Br` (centres undefined), the Potency result is “inactive”. As to `Oc1ccc(Oc2ccccc2)cc1`, the Potency entry was “inactive”. As for `C[C@H]1C[C@H](O)c2ccsc2S1(=O)=O`, the Potency result is “inactive”. As for `CC(=O)OC(C)c1ccccc1` (centres undefined), the Potency entry is “inactive”. On to `COCCCOc1cc(C[C@@H](C[C@H](N)[C@@H](O)C[C@H](C(=O)NCC(C)(C)C(N)=O)C(C)C)C(C)C)ccc1OC`, for which the Potency result is “inactive”. As for `CCCCCCCC(=O)[O-].CCCCCCCC(=O)[O-].[Zn+2]`, the Potency entry is “inactive”.
